# Assay results as given in PubChem BioAssay (EPA / NIEHS).
# The source made the active and inactive calls. Rule for the calls: active = hit-call score of the fitted dose curve at least 0.9, where 1 is the maximum; inactive = score below 0.9.
# Read-out: ATP-citrate lyase (ACLY), ACLY (gene 47)
# Assay: LTEA_HepaRG_ACLY: Life Technologies and Expression Analysis (LTEA) Assay for ATP-citrate lyase (ACLY) using HepaRG (AID 2283466)
# Settings: mRNA level, 48 h; actives raise or lower the signal
# Protocol: LTEA_HepaRG is a cell based, multiplexed-readout assay that uses HepaRG, a human liver cell line, with measurements taken at 48 hours after chemical dosing on a 96-well plate.LTEA_HepaRG_ACLY is one of 102 assay component(s) measured in the LTEA HepaRG cell culture assay. It is a marker of Steatosis.Data from the assay component LTEA_HepaRG_ACLY was analyzed into 1 endpoint. This assay endpoint, LTEA_HepaRG_ACLY, was analyzed with bidirectional fitting relative to DMSO as the negative control and baseline of activity. Using a type of inducible reporter, measures of mRNA induction for gain or loss-of-signal activity can be used to understand regulation of transcription factor activity. To generalize the intended target to other relatable targets, this assay endpoint is annotated to the lyase intended target family, where the subfamily is steatosis.
# A total of 1060 chemcials from the ToxCast library were tested in eight-point concentration-response experiments. Cell culture and cytotoxicity assays were conducted at Thermo Fisher Scientific's Custom Services facility (Madison, WI). A single lot of human HepaRG cells (Thermo Fisher Scientific, Frederick, MD) was used for the cell culture experiments. 96-well format collagen type I coated plates of human HepaRG cells were prepared using established methods. Briefly, cryopreserved HepaRG cells were thawed, plated at a density of approximately 100,000 cells/well in HepaRG Thaw, Plate, and General Purpose media (HPRG770, Thermo Fisher Scientific), and incubated for 48 hours. 0.5% DMSO was selected as vehicle control to balance the requisite need of DMSO in HepaRG cultures to maintain differentiation (for example, baseline metabolism, proportions of hepatocytes vs. cholangiocytes), while enabling further hepatic receptor pathway activation (for example, PXR and CAR) in response to chemical exposure. 48 hours after plating, the culture medium was replaced with HepaRG Serum-Free Incudtion Media. Cells were exposed to each test chemical in duplicate and maintained in CO2 incubators for another 48 hours. Chemical plates were thawed to room temperature and 200x concentrations of treatment groups were prepared. 8-point conentration-reponse curves were made with the highest exposure at 100 uM, followed by half-log dilutions, all in 0.5% DMSO. Each test plate contained variouse controls, induction positive controls (1mM phenobarbital), cytotoxicity positive controls ([…] aflatoxin B1), vehicle controls (0.5% DMSO), and total lysis controls (0.5% DMSO). Cell morphology images were taken using an Essen IncuCyte FLR automated microscope, with six 96-well plates imaged in about 24 minutes. Images were captured and exported and JPEG files. Spent culture media was transfered to black-well plates for the LDH assay, and remaining media was sorted at -80 C for later use. Cells were treated with RLT buffer and frozen until shipped for gene expression analysis. Total RNA was isolated from the cell suspension in 75 uL of Buffer RLT (Qiagen, Germantown, MD 20874) by Quintiles/Expression Analysis (Durham, NC) using a custom isolation procedure. Total RNA from each plate well was transferred to a preamplification plate. Fluidigm's 96.96 Dynamic ArrayTM (Fluidigm, Amsterdam, the Netherlands) technology was used for gene expression analyses by quantitative reverse transcription polymerase chain reaction (qRT-PCR, performed by Quintiles/Expression Analysis, Durham, NC)89. Standard TaqManTM Assays (Applied Biosystems/ThermoFisher Scientific, Foster City, CA) were used to assess the expression of 93 genes selected based on their selectivity and sensitivity to important hepatic receptors known to be modulated by environmental chemicals; importance in human hepatocyte functionality; and hepatotoxicity. […]
Compound,outcome,AC50
CCOP(=O)(SC(C)CC)N1CCSC1=O (stereo not given),inactive,
C#CC(C)(C)NC(=O)c1cc(Cl)cc(Cl)c1,inactive,
CCCOCC(=Nc1ccc(Cl)cc1C(F)(F)F)n1ccnc1,,88.6 µM (active)
O=C(O)c1cc(Oc2ccc(C(F)(F)F)cc2Cl)ccc1[N+](=O)[O-],inactive,
COc1cccc(C(=O)NN(C(=O)c2cc(C)cc(C)c2)C(C)(C)C)c1C,inactive,
C[Si](Cn1cncn1)(c1ccc(F)cc1)c1ccc(F)cc1,inactive,
CC(C)N(C(=O)SCC(Cl)=C(Cl)Cl)C(C)C,inactive,
CCCCSP(=O)(SCCCC)SCCCC,inactive,
CCC(CC)Nc1c([N+](=O)[O-])cc(C)c(C)c1[N+](=O)[O-],,89.4 µM (active)
C[N+]1(C)CCCCC1,inactive,
CCOP(=S)(OCC)Oc1cc(C)nc(C(C)C)n1,inactive,
S=C1NCCN1,inactive,
CNc1cnn(-c2cccc(C(F)(F)F)c2)c(=O)c1Cl,inactive,
CN(C)C(=O)Nc1cccc(C(F)(F)F)c1,inactive,
CN(C)[C@@H]1C(=O)C(C(N)=O)=C(O)[C@@]2(O)C(=O)C3=C(O)c4c(O)cccc4[C@@](C)(O)[C@H]3[C@H](O)[C@@H]12,inactive,
CCOP(=S)(OCC)SCCSCC,inactive,
C#CCC1=C(C)C(OC(=O)C2C(C=C(C)C)C2(C)C)CC1=O (stereo not given),inactive,
CC(C)[C@H](C(=O)O[C@H](C#N)c1cccc(Oc2ccccc2)c1)c1ccc(Cl)cc1,inactive,
CSc1nnc(C(C)(C)C)c(=O)n1N,inactive,
CCOP(=S)(Oc1cnc(C(C)(C)C)nc1)OC(C)C (stereo not given),,85.6 µM (active)

Compound,outcome,AC50
CN(C)NC(=O)CCC(=O)O,inactive,
CC[C@H](C)[C@H]1O[C@]2(C=C[C@@H]1C)C[C@@H]1C[C@@H](C/C=C(\C)[C@@H](O[C@H]3C[C@H](OC)[C@@H](O[C@H]4C[C@H](OC)[C@@H](NC)[C@H](C)O4)[C@H](C)O3)[C@@H](C)/C=C/C=C3\CO[C@@H]4[C@H](O)C(C)=C[C@@H](C(=O)O1)[C@]34O)O2,inactive,
CNC(=O)ON=C(C)SC,inactive,
CCc1cnc(C2=NC(C)(C(C)C)C(=O)N2)c(C(=O)O)c1 (stereo not given),inactive,
CSc1nc(NC(C)C)nc(NC(C)C)n1,inactive,
COP(=O)(NC(C)=O)SC (stereo not given),inactive,
CC(C)=CC1C(C(=O)OCN2C(=O)C3=C(CCCC3)C2=O)C1(C)C (stereo not given),inactive,
CCC(=NOC/C=C/Cl)C1=C(O)CC(C2CCOCC2)CC1=O (stereo not given),inactive,
CCOC(=O)COc1cc(-c2nn(C)c(OC(F)F)c2Cl)c(F)cc1Cl,inactive,
CON=C(C(=O)OC)c1ccccc1CON=C(C)c1cccc(C(F)(F)F)c1,inactive,
CC(C1CC1)C(O)(Cn1cncn1)c1ccc(Cl)cc1 (stereo not given),,31.7 µM (active)
Nc1nc(N)nc(NC2CC2)n1,inactive,
COP(=O)(OC)SCn1c(=O)oc2cc(Cl)cnc21,inactive,
Nc1c(Cl)cc([N+](=O)[O-])cc1Cl,inactive,
FC(F)C(F)(F)OCC(Cn1cncn1)c1ccc(Cl)cc1Cl (stereo not given),,12.2 µM (active)
N#CSCSC#N,inactive,
CCCSP(=O)(OCC)Oc1ccc(Br)cc1Cl (stereo not given),inactive,
O=[N+]([O-])c1cc(C(F)(F)F)c(Cl)c([N+](=O)[O-])c1Nc1ncc(C(F)(F)F)cc1Cl,,50 µM (active)
COc1ccc(C(=CC(=O)N2CCOCC2)c2ccc(Cl)cc2)cc1OC,inactive,
CCOP(=S)(OCC)Oc1ccc2c(C)c(Cl)c(=O)oc2c1,inactive,
